Where “and” joins values, the source holds several entries; their conditions need not be identical. Equal values may be shown once. Screen size: about 5,500 compounds; about 2,000 (36%) were called active. Not shown: some 18% with an inconclusive outcome. Rule as the data show it: active = normalized growth mostly below about 0.91 (no sharp cut-off); inconclusive = no clear call, values can overlap the other calls; inactive = mostly above about 0.92. The list shows a part of the results.
Test: chemical genetic growth profiling, strain panel (AID 1159580);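 also: tested at 20 µM; growth read once vehicle control cultures reached saturation at 30 °C; 1 = growth at the plate median or of vehicle wells; lower values mean less growth of the strain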
Settings: S. cerevisiae deletion strains, growth OD
[1] = locus YNL128W, strain TEP1, hits give low values

Measured: normalized growth

CCC(C)C(NC)C(=O)O (stereo not drawn)
inactive: locus YAL013W, strain DEP1, hits give low values 1.02 | locus YAL021C, strain ccr4, hits give low values 1.03 | locus YAL026C, strain drs2, hits give low values 1.02 | locus YAL030W, strain snc1, hits give low values 1.01 | locus YBL061C, strain skt5, hits give low values 1.03 | locus YBR009C, strain hhf1, hits give low values 1.02 | locus YBR021W, strain FUR4, hits give low values 1.01 | locus YBR023C, strain chs3, hits give low values 1.02 | locus YBR171W, strain sec66, hits give low values 1.05 | locus YBR229C, strain ROT2, hits give low values 0.947 | locus YBR231C, strain swc5, hits give low values 1.01 | locus YBR279W, strain paf1, hits give low values 1.01 | locus YCL011C, strain gbp2, hits give low values 1.02 | locus YCL016C, strain dcc1, hits give low values 1.03 | locus YCL029C, strain bik1, hits give low values 0.982 | locus YCL061C, strain MRC1, hits give low values 1.03 | locus YCL069W, strain vba3, hits give low values 1.02 | locus YCR088W, strain abp1, hits give low values 1 | locus YDL005C, strain med2, hits give low values 1.02 | locus YDL035C, strain GPR1, hits give low values 0.981 | locus YDL040C, strain nat1, hits give low values 1.01 | locus YDL074C, strain BRE1, hits give low values 1.01 | locus YDL101C, strain DUN1, hits give low values 0.983 | locus YDL134C, strain PPH21, hits give low values 0.984 | locus YDL185W, strain tfp1, hits give low values 0.986 | locus YDL192W, strain arf1, hits give low values 1 | locus YDR001C, strain nth1, hits give low values 1.02 | locus YDR069C, strain doa4, hits give low values 1.02 | locus YDR101C, strain arx1, hits give low values 1 | locus YDR137W, strain rgp1, hits give low values 1.06 | locus YDR159W, strain sac3, hits give low values 1.02 | locus YDR162C, strain NBP2, hits give low values 0.966 | locus YDR195W, strain ref2 0.985 | locus YDR297W, strain sur2, hits give low values 1.01 | locus YDR318W, strain mcm21, hits give low values 0.985 | locus YDR334W, strain swr1, hits give low values 1.02 | locus YDR335W, strain msn5, hits give low values 1.01 | locus YDR388W, hits give low values 0.994 | locus YDR392W, strain spt3, hits give low values 0.986 | locus YDR502C, strain sam2, hits give low values 0.997 | locus YEL003W, strain gim4, hits give low values 1.01 | locus YEL037C, strain rad23, hits give low values 1.02 | locus YEL061C, strain CIN8 (second series), hits give low values 1.02 | locus YEL061C, strain CIN8, hits give low values 0.983 | locus YER015W, strain faa2, hits give low values 1.02 | locus YER016W, strain bim1, hits give low values 1.01 | locus YER110C, hits give low values 0.979 | locus YER111C, strain swi4, hits give low values 1.03 | locus YER155C, strain BEM2 (second series), hits give low values 1.01 | locus YER155C, strain BEM2, hits give low values 1 | locus YER167W, strain BCK2, hits give low values 0.975 | locus YFR010W, strain ubp6, hits give low values 1.03 | locus YGL078C, strain dbp3, hits give low values 0.999 | locus YGL086W, strain mad1, hits give low values 1.01 | locus YGL167C, strain pmr1, hits give low values 1.02 | locus YGL173C, strain kem1, hits give low values 1.03 | locus YGL227W, strain vid30, hits give low values 1.02 | locus YGL240W, strain doc1, hits give low values 1.01 | locus YGL248W, strain PDE1, hits give low values 0.982 | locus YGL253W, strain hxk2, hits give low values 1.02 | locus YGR135W, strain pre9, hits give low values 0.99 | locus YGR252W, strain gcn5, hits give low values 0.986 | locus YHR013C, strain ard1, hits give low values 1.03 | locus YHR027C, strain rpn1, hits give low values 1.03 | locus YHR030C, strain SLT2, hits give low values 0.985 and 1.06 | locus YHR079C, strain IRE1 (second series), hits give low values 0.991 | locus YHR079C, strain IRE1, hits give low values 1.09 | locus YHR094C, strain hxt1, hits give low values 0.977 | locus YHR129C, strain ARP1, hits give low values 0.99 | locus YHR142W, strain chs7, hits give low values 1.02 | locus YHR200W, strain rpn10, hits give low values 0.986 | locus YIL066C, strain RNR3, hits give low values 0.944 | locus YIL073C, strain SPO22, hits give low values 0.972 | locus YIL125W, strain kgd1, hits give low values 0.982 | locus YIR030C, strain dcg1, hits give low values 0.99 | locus YJL092W, strain hpr5, hits give low values 1.03 | locus YJL095W, strain BCK1 (second series), hits give low values 1.01 | locus YJL095W, strain BCK1, hits give low values 1.05 | locus YJL115W, strain asf1, hits give low values 1.03 | locus YJL129C, strain trk1, hits give low values 1.05 | locus YJL134W, strain LCB3, hits give low values 0.967 | locus YJL154C, strain vps35, hits give low values 1.01 | locus YJL164C, strain tpk1, hits give low values 1.03 | locus YJL166W, strain qcr8, hits give low values 1.02 | locus YJL168C, strain set2, hits give low values 0.993 | locus YJL187C, strain SWE1 (second series), hits give low values 1 | locus YJL187C, strain SWE1, hits give low values 1.01 | locus YJR043C, strain POL32, hits give low values 0.969 | locus YJR066W, strain TOR1, hits give low values 1 | locus YKL009W, strain mrt4, hits give low values 1.01 | locus YKL068W, hits give low values 0.973 | locus YKL085W, strain MDH1 (second series), hits give low values 0.979 | locus YKL085W, strain MDH1, hits give low values 0.979 | locus YKL160W, strain elf1, hits give low values 1.02 | locus YKL190W, strain CNB1, hits give low values 1 | locus YKR001C, strain vps1, hits give low values 1 | locus YKR026C, strain gcn3, hits give low values 1.02 | locus YKR091W, strain srl3, hits give low values 1 | locus YLL001W, strain dnm1, hits give low values 1.03 | locus YLL026W, hits give low values 1.01 | locus YLL041C, strain sdh2, hits give low values 1.02 | locus YLR027C, strain aat2, hits give low values 1.02 | locus YLR039C, strain RIC1, hits give low values 0.995 | locus YLR058C, strain SHM2, hits give low values 0.935 | locus YLR102C, strain apc9, hits give low values 0.985 | locus YLR113W, strain HOG1, hits give low values 1.09 | locus YLR221C, strain rsa3, hits give low values 1.03 | locus YLR258W, strain gsy2, hits give low values 1.01 | locus YLR262C, strain YPT6 (second series), hits give low values 1.05 | locus YLR262C, strain YPT6, hits give low values 0.989 | locus YLR268W, strain sec22, hits give low values 1.03 | locus YLR320W, strain mms22, hits give low values 1.03 | locus YLR330W, strain CHS5, hits give low values 0.987 | locus YLR342W, strain FKS1 (second series), hits give low values 0.977 | locus YLR342W, strain FKS1, hits give low values 1.01 | locus YLR357W, strain rsc2, hits give low values 1.02 | locus YLR370C, strain arc18, hits give low values 1.03 | locus YLR371W, strain rom2, hits give low values 0.982 | locus YLR384C, strain iki3, hits give low values 1.01 | locus YLR418C, strain cdc73, hits give low values 0.971 | locus YML016C, strain PPZ1, hits give low values 0.992 | locus YML032C, strain rad52, hits give low values 0.963 | locus YML120C, strain ndi1, hits give low values 1.01 | locus YML124C, strain tub3, hits give low values 0.997 | locus YMR058W, strain fet3, hits give low values 1.03 | locus YMR078C, strain ctf18, hits give low values 0.985 | locus YMR125W, strain sto1, hits give low values 1.01 | locus YMR129W, hits give low values 1.02 | locus YMR205C, strain PFK2, hits give low values 1.03 | locus YMR223W, strain ubp8, hits give low values 0.991 | locus YMR231W, strain pep5, hits give low values 1.01 | locus YMR307W, strain GAS1, hits give low values 1.02 | locus YNL067W, strain RPL9B, hits give low values 1.03 | locus YNL071W, strain lat1, hits give low values 1.02 | [1] 0.986 | locus YNL183C, strain NPR1, hits give low values 0.998 | locus YNL209W, strain ssb2, hits give low values 1.01 | locus YNL233W, strain BNI4, hits give low values 1.04 | locus YNL248C, strain rpa49, hits give low values 1.02 | locus YNL250W, strain rad50, hits give low values 0.962 | locus YNL271C, strain bni1, hits give low values 0.992 | locus YNL298W, strain CLA4, hits give low values 0.988 | locus YNL307C, strain MCK1, hits give low values 0.988 | locus YNL322C, strain KRE1 (second series), hits give low values 1.02 | locus YNR049C, strain mso1, hits give low values 1.02 | locus YNR052C, strain pop2, hits give low values 1.01 | locus YOL012C, strain htz1 0.872 | locus YOL147C, strain pex11, hits give low values 0.976 | locus YOR001W, strain rrp6, hits give low values 1.02 | locus YOR061W, strain CKA2, hits give low values 0.961 | locus YOR069W, strain VPS5, hits give low values 0.984 | locus YOR070C, strain gyp1, hits give low values 1.03 | locus YOR080W, strain dia2, hits give low values 1.02 | locus YOR083W, strain WHI5, hits give low values 1.02 | locus YOR106W, strain vam3, hits give low values 1.02 | locus YOR136W, strain idh2, hits give low values 0.994 | locus YOR144C, strain elg1, hits give low values 0.993 | locus YOR184W, strain ser1, hits give low values 0.989 | locus YOR231W, strain MKK1, hits give low values 1.08 | locus YOR265W, strain rbl2, hits give low values 1.01 | locus YOR270C, strain vph1, hits give low values 1.05 | locus YOR290C, strain snf2, hits give low values 1.02 | locus YOR316C, strain cot1, hits give low values 0.993 | locus YPL051W, strain arl3, hits give low values 1.04 | locus YPL078C, strain atp4, hits give low values 1.02 | locus YPL106C, strain sse1, hits give low values 1.01 | locus YPL240C, strain hsp82, hits give low values 1 | locus YPL241C, strain CIN2, hits give low values 0.98 | locus YPL256C, strain CLN2, hits give low values 1.09 | locus YPR119W, strain clb2, hits give low values 0.991 | locus YPR141C, strain kar3, hits give low values 0.978 | locus YPR163C, strain tif3, hits give low values 0.985 | locus YPR167C, strain met16, hits give low values 0.989 | strain wtn01, hits give low values 1.01

NC(=O)c1cc[n+](CC2=C(C(=O)O)N3C(=O)[C@@H](NC(=O)[C@@H](c4ccccc4)S(=O)(=O)[O-])[C@H]3SC2)cc1
inactive: locus YAL040C, strain CLN3, hits give low values 0.993 | locus YCL061C, strain MRC1 (second series), hits give low values 0.999 | locus YER002W, strain NOP16, hits give low values 0.995 | [1] 1 | locus YNL175C, strain NOP13, hits give low values 1 | locus YNL197C, strain WHI3, hits give low values 0.983 | locus YNL224C, strain SQS1, hits give low values 1 | locus YOR083W, strain WHI5 (second series), hits give low values 1.07 | locus YPL055C, strain LGE1, hits give low values 0.988

Reference: PubChem BioAssay AID1159580 (chemical genetic matrix, 2015)
